Compound activity as filed in PubChem BioAssay.
MARV entry inh – qHTS for inhibitors of binding or entry into cells for Marburg Virus. Potency, µM (series often up to 37.8 µM), inactives show at the highest dose activity change, negative = inhibition, usual class: inhibitors. AID 540276, 2011. 300,000 compounds, 1.8% hits. Marburg virus pseudotyped entry inhibition, cell reporter; calls by dose curve; tested in HEK293 cells; note: potency is the fitted concentration of half-maximal effect
FMDV inh – High Throughput Screening for Foot and Mouth Disease Virus Antivirals. 410,000 compounds, 1.2% hits. Potency, µM (series often up to 57.9 µM), for the others: at the top dose activity change, negative = inhibition, usual class: inhibitors. FMDV antiviral cell-based qHTS. AID 1159524, 2015; calls by dose curve; tested in HEK293T cells; note: read-out not given here; potency is the fitted concentration of half-maximal effect; nearly all actives have a fitted effect of over 45% in size
HCV inh – qHTS Assay for Inhibitors of Hepatitis C Virus (HCV); Huh7.5.1 HCVcc-Cre infection, luciferase reporter, 44 h; Potency, µM (highest dose often 41.8 µM), without a hit: at the highest dose activity change, negative = inhibition, hits mostly inhibitors; 340,000 compounds, 3.4% hits; AID 651820, 2012; active = well fitted inhibition curve with a large enough effect; inconclusive = small, poorly fitted or top-dose-only effect, or another doubt; inactive = no such curve, though single readings can be large or run the other way; note: potency is the fitted concentration of half-maximal effect
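Cells seeded at 1,000/well and cultured 4 h, then compounds added followed by HCVcc-Cre virus (~0.5 moi). After 44 h further culture, luciferase substrate was added, plates held 15 min at room temperature, and luminescence read for 15 sec.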
LASV entry inh – qHTS for Inhibitors of binding or entry into cells for Lassa Virus; Lassa virus pseudotype entry inhibition, cell reporter; Potency, µM (series often up to 37.9 µM), inactives show top-dose activity change, negative = inhibition, actives largely listed as inhibitors; 300,000 compounds, 1.2% hits; AID 540256, 2011; calls by dose curve; tested in HEK293 cells; note: potency is the fitted concentration of half-maximal effect; nearly all actives have a fitted effect of over 50% in size
HCMV inh – qHTS Assay for inhibitors of the human cytomegalovirus (HCMV); HFF cells, HCMV-luciferase reporter, 72 h; stronger effect = lower value; activity change, negative = inhibition, % at 57.5 µM; 410,000 compounds, 4.5% hits; AID 1259415, 2018; in the data active = activity change below about -60%; inconclusive = no clear call, values can overlap the other calls; inactive = above about -39%
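Two compound doses tested in HFFs infected with HCMV-luciferase, MOI 1 PFU/cell, 72 h at 37C. Lysate luminescence read with OneGlo; data normalized against buffer-only and 10uM Salinomycin inhibitor controls.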
An asterisk follows results filed as active; ? = inconclusive; . = not tested or not shown; [ ] = remark or other dose. This is a sample that favours compounds with a hit; in the whole collection about 7.9% have one here. % is set by controls: 0 for no effect and ±100 for the full control effect.

SMILES	MARV entry inh	FMDV inh	HCV inh	LASV entry inh	HCMV inh
COc1cc(C(=O)OC2CC[C@]3(C)C4CCC5[C@]6(O)CC(O)[C@]7(O)C(CN8CC(C)CCC8[C@]7(C)O)[C@]6(O)C[C@@]53O[C@]24O)cc(OC)c1OC (some centres not stated)	.	-9%	.	.	.
CC(=O)N1CCCc2cc(S(=O)(=O)N(C)Cc3ccccc3)ccc21	-5%[46.1 µM]	-19%	35µM*	-11%	-27
C[C@H](CCC(=O)OCc1cn(CC(=O)c2ccc(O)cc2)nn1)[C@H]1CC[C@H]2[C@@H]3CC[C@@H]4C[C@H](O)CC[C@]4(C)[C@@H]3C[C@H](O)[C@]12C	.	.	.	6%[46.1 µM]	.
COc1ccc(-c2nc(CSCC(=O)N3CCN(c4ccc(OC)cc4)CC3)c(C)o2)cc1	-21%[46.1 µM]	-24%	.	11%[46.1 µM]	-29
CSc1ccc(CNc2cccc3ccccc23)cc1	?	.	?	?	-64*
COc1ccc2c(c1OC)CN1CCc3cc4c(cc3C1C2)OCO4 (configuration not stated)	?	?	-28%	?	-87*
Cc1ccc(Cn2nnc3c(=O)[nH]c(C4CCN(C(=O)c5cccs5)CC4)nc32)cc1	?	-20%	-4%	2.9µM*	.
COc1ccc(-c2cc3nc(NCCN4CCCC4)n(C)c(=O)c3s2)cc1OC	.	-3%	.	.	-15
Oc1ccccc1N1CCN(c2nc(-c3cccs3)nc3ccccc23)CC1	.	-24%	11µM*	.	?
CCn1nc(C)c(CN2CCC(C(=O)Nc3cccc(-c4cccc(Cl)c4)c3)CC2)c1C	.	-1%	?	.	-15
CN(CCC#N)C(=O)Cn1nc(Cc2ccncc2)c2ccccc2c1=O	.	-4%	-3%	.	12
C=C1C(=O)OC2C1CCC(C)C1(O)C=CC(=O)C21C (configuration not stated)	.	40µM*	8.9µM*	.	-108*
C/C(=N\OCC(=O)OCC(=O)NC(=O)c1ccccc1)c1ccc2c(c1)OCO2	-2%[46.1 µM]	-7%	-3%[8.37 µM]	3%	-27
COC(=O)C1=C(Nc2ccc(C)cc2)C=C(C)C(C(=O)OC)C1c1ccc(OC)cc1 (configuration not stated)	?	0%	?	?	-3
CCCCCCC(O)(c1ccc(OC)cc1)C(CN1CCOCC1)c1ccccc1 (configuration not stated)	?	-30%	?	?	-69*
Cc1ccc(S(=O)(=O)NC(C)(C)CN2CCC(Cc3ccccc3)CC2)cc1	.	?	?	.	-26
CCOC(=O)c1ccccc1NC(=O)Cn1c(=O)n(Cc2ccccc2)c(=O)c2c(C)c(C)sc21	0%[46.1 µM]	-10%	?	4%[46.1 µM]	-6
CN(C)CCO[C@@H](c1ccc(Cl)cc1)c1ccccn1	.	-9%	-5%	.	7
Cc1ccc(-c2cc(C(=O)NCCCN3CCOCC3)no2)cc1	1%	?	-19%	-17%	-67*
C/C(=N\Nc1ccc(F)cc1F)c1ccccc1O	5%[46.1 µM]	44%	?	.	-69*
COC(=O)Cn1cnc2c(nnn2-c2ccc(F)cc2)c1=O	.	7%	7%	.	17
CC(C)(C)OC(=O)C[C@@H]1C/C=C\C[C@H](CC(=O)N(CCO)Cc2ccccc2)C(=O)NCCOC1=O	.	-19%	-6%	.	5
CCN(CC)C(=O)c1ccc2c3c(cccc13)C(=O)N(CCc1ccc(OC)c(OC)c1)C2=O	?	32µM*	?	?	.
Cc1ccc(S(=O)(=O)Nc2cccc(C(=O)N3CCC(C(N)=O)CC3)c2)cc1	.	34%	9%	.	?
Cc1noc(/C=C/c2cccnc2)c1[N+](=O)[O-]	.	14µM*	?	.	-98*
SMILES	MARV entry inh	FMDV inh	HCV inh	LASV entry inh	HCMV inh
COc1ccc(Nc2nc(-c3ccccc3F)nc3ccccc23)cc1OC	.	?	25µM*	?	9
COc1ccc(NS(=O)(=O)c2cc(N/C(=N\S(=O)(=O)c3ccccc3)c3ccc(F)cc3)ccc2Cl)cc1	12µM*	38%	?	?	-30
O=C(N[C@H](Cc1ccccc1)C(O)c1nc2ccccc2[nH]1)c1cccc2ccccc12 (some centres not stated)	.	.	.	.	-12
CC(NC(=O)c1ccc(Cl)cc1Cl)C(c1ccccc1)N1CCOCC1 (configuration not stated)	7%[46.1 µM]	14%	13%	14%	-66*
CC(=O)N1CCc2cc(S(=O)(=O)NC3CCCc4ccccc43)ccc21 (configuration not stated)	?	?	?	-21%	-64*
N#Cc1ccc(OCC(=O)NCCc2ccc(S(N)(=O)=O)cc2)cc1	-2%	11%	11%	-12%	-80*
COC(=O)C1=C(c2ccc(-c3ccccc3)c(F)c2)C[C@@H]2CC[C@H]1N2C(=O)NCCOc1ccccc1	.	?	13µM*	.	40
Nc1c2ccccc2nc2ccccc12	?	?	5µM*	?	-99*
CCOC(=O)c1ccc(NC(=O)c2cn(-c3ccccc3)nc2-c2ccc(C)cc2)cc1	.	-22%	.	13%[46.1 µM]	20
CC(=O)c1cccc(NCC(=O)Nc2cc(S(=O)(=O)N3CCCCC3)ccc2C)c1	-16%	0%	11µM*	-13%	-35
COc1cccc(CNc2ccc3[nH]c(=O)[nH]c3c2)c1OCc1ccc(F)cc1	?	?	-22%	-10%[46.1 µM]	85
Cc1cccc(CN2CCc3nc(N4CCN(c5ccccn5)CC4)ncc3C2)c1	.	14µM*	.	-30%[46.1 µM]	?
CC(C)(CNC(=O)c1cnn(-c2nccc(-c3cc4ccccc4o3)n2)c1C1CC1)N1CCOCC1	.	6%	.	.	.
CCCCN(CC)C(=O)CSc1nc2c(sc3ccccc32)c(=O)n1CCc1ccccc1	.	-18%	.	2%[46.1 µM]	20
COc1ccc(Nc2nc(-c3ccccc3O)nc3ccccc23)cc1	?	?	?	-21%	?
Cc1nc(/C=C/c2ccccc2)[nH]c(=O)c1-c1ccccc1	?	52%	4%	?	71
Nc1c2c(nc3ccccc13)CCCC2	?	-10%	?	?	-5
Cc1ccc(NC(=O)Cn2c(=O)n(CCCC(=O)NCc3ccc4c(c3)OCO4)c(=O)c3ccccc32)cc1	-1%[46.1 µM]	-2%	.	3%[46.1 µM]	13
CC1=C(C(=O)c2ccccc2)C(c2ccc(O)cc2)NC(=S)N1 (configuration not stated)	.	-15%	21%	.	-14
CC(C)C1CC(CCN)(Cc2ccccc2)CCO1 (configuration not stated)	15µM*	-9%	?	0%[46.1 µM]	?
CCCCN(C(C)=O)c1c(CC)nc2ccc(C(=O)Nc3cccc(OCC(=O)N(C)C)c3)cn12	.	-13%	.	.	-7
O=C(Nc1ccc(N2CCOCC2)cc1)c1csc([C@H]2C[C@H](O)[C@@H](CO)O2)n1	.	-1%	.	.	31
